The record followed here is PubChem BioAssay (NCI).

Molecules are shown by their SMILES. The panel holds about 83,000 compounds, 20% with a hit somewhere; the sample as a whole holds those more often.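 Single-dose data. Exposure time 48 hours. Values below 10 considered active.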 The source made the active and inactive calls.

One assay deals with MDA-MB-435 melanoma. Briefly: NCI-60 one-dose screen, 48 h (100 = growth as untreated, 0 = no growth, -100 = all killed). The settings on record: 10 µM unless noted.
For the compound `COc1ccccc1CNCCCCCCCCCCCCN1C(=O)c2ccc3c4c(ccc(c24)C1=O)C(=O)N(CCCCCCCCCCCCNCc1ccccc1OC)C3=O`, the growth was 58% (inactive).
On to `Cc1nn(CC(=O)O)c2c1C(=O)CC(C)(C)C2`, for which the growth was 106% (inactive).
Same read-out and setting: in the case of `CCCCCCCCCCCCCCn1c2ccccc2c2c3c(c4c5cc(OC)ccc5oc4c21)C(=O)NC3=O` it was 103% (inactive); in that of `COc1cccc(C2C3=C(COC3=O)N(CCO)c3cc4c(cc32)OCO4)c1` (stereo unspecified), -40.1% (active); in that of `CCCCCCCCCCCCCCNc1nc(CO)ncc1-c1ccc(C(F)(F)F)cc1`, 102% (inactive).
On to `CN1CCc2cccc3c2C1Cc1ccc(O)c(O)c1-3` (stereo unspecified), for which the growth is 98.6% (inactive).
Still for that read-out and setting: in the case of `O=C1NC(=S)S/C1=C\c1cccc([N+](=O)[O-])c1` it was 93.7% (inactive).
Regarding `CN(C)C(=S)SCN1C(=O)c2ccc([N+](=O)[O-])cc2S1(=O)=O`, the growth is 101% (inactive).
For `O=C(Nc1ccc(Cl)c(Cl)c1)OCn1ncc2ccc([N+](=O)[O-])cc21`, the growth is 94.3% (inactive).
In the case of `CC(C)(C)[Si](C)(C)OC1[C@@H](CNC(=O)NC(=O)CCl)O[C@@H](n2cnc3c(N)ncnc32)[C@H]1O[Si](C)(C)C(C)(C)C` (stereo partly specified), the growth is -90% (active).
The same measure, in the same setting: the value for `COC(=O)c1c2c(c(C)[n+]([O-])c1C)C(=O)C=C(NCc1ccc(F)cc1)C2=O` was -93.1% (active).
The same measure, in the same setting: the value for `CCCN(CCC)c1ccc(/C=C/c2ccc3cc(OCC)ccc3n2)cc1` was 95% (inactive); that for `CCOC(=O)c1c(Cl)c2c(n1Cc1cc(OC)cc(OC)c1)-c1oncc1CCC2` was -53% (active).
Same read-out and setting: in the case of `O=c1[nH]c(=S)[nH]c(=O)n1Cc1cccc2ccccc12` it was 99.7% (inactive).
On to `CC1=CN2C(=NC3=C(CCCC/C3=C\c3ccccc3)C2c2ccccc2)S1` (stereo unspecified), for which the growth was 99.6% (inactive).
On the same count and under the same terms, the value for `COc1cc(CNCCN2C(=O)c3ccc4c5c(ccc(c35)C2=O)C(=O)N(CCNCc2cc(OC)c(OC)c(OC)c2)C4=O)cc(OC)c1OC` was -63.4% (active); that for `COc1ccc(-c2nc3sc(C)nn3c2-c2nc3cc(C)c(C)cc3[nH]2)cc1` was 95.6% (inactive); that for `Cc1nc2cc(Nc3nc(NCCN)nc(Nc4ccc(F)cc4)n3)ccc2n1Cc1ccccc1` was 80.4% (inactive).
Still for that read-out and setting: the value for `Cc1ccc2c(N/N=C\c3ccco3)cc(C)nc2n1` was 36.6% (inactive).
The same measure, in the same setting: the value for `CCCC1=NNC(=O)C1` was 98.5% (inactive); that for `O=C(NCc1ccc(F)cc1)C1CN(c2ccc(Cl)cc2)N(c2ccc(Cl)cc2)C1=O` (stereo unspecified) was -21.8% (active).
Regarding `CC1SC(c2ccc(Cl)cc2)N(CCc2cccs2)C1=O` (stereo unspecified), the growth was -37.4% (active).
`COc1cccc2c(=O)c3c(sc12)c(NCCN(C)C)nc1ccccc13`: the growth was -87.1% (active).
In the case of `NC(=O)c1cccc(-n2ccc3cc(NC(=O)Nc4ccc(Cl)c(Cl)c4)ccc32)n1`, the growth is 61% (inactive).
On the same count and under the same terms, in the case of `Cc1ccc(S(=O)(=O)N2C/C(=C\c3cc(F)cc(F)c3)C(=O)/C(=C/c3cc(F)cc(F)c3)C2)cc1` it was -76.6% (active); in that of `Cn1c(=O)c(S(=O)(=O)c2ccccc2)cc2ccc3c(cnn3-c3ccc(Cl)cc3)c21`, 80.8% (inactive); in that of `CSc1ccc(OC(C)=O)cc1C`, 91.3% (inactive).
Take `O=c1onc(-c2ccccc2)c2ccccc12`: the growth was 105% (inactive).
Same read-out and setting: in the case of `Nc1cc(Br)c(-c2nnc(CCC(=O)c3nc4ccccc4[nH]3)o2)c(Br)c1` it was 5.71% (active); in that of `O=C1CC2c3cc(-c4cc5ccccc5o4)ccc3CCN2C(=O)N1c1ccccc1` (stereo unspecified), 89.3% (inactive).
As for `COc1cccc(-c2ccc3c(c2)C2CCN(Cc4ccccc4)C3C2)c1` (stereo unspecified), the growth is 9.08% (active).
Turning to `CCCCCCCCCCCCSC1=CC(=O)C=CC1=O`, the growth is 102% (inactive).
The same measure, in the same setting: the value for `COc1cc(/C=C/C(=O)C2=C(/C=C/c3ccc(O)c(OC)c3)NC(=O)NC2c2ccc(O)c(OC)c2)ccc1O` (stereo unspecified) was 93.4% (inactive); that for `CCOC(=O)c1c(Cl)c2c(n1Cc1ccc(OC)cc1)-c1oncc1CCC2` was 101% (inactive); that for `Cc1nc2cc(Nc3nc(N4CCCCC4)nc(N4CCOCC4)n3)ccc2n1Cc1ccccc1` was 52.8% (inactive).
Same read-out and setting: in the case of `COc1ccc(C2CC(c3cc(OC)c(OC)c(OC)c3)=NN2c2ccc(S(N)(=O)=O)cc2)cc1` (stereo unspecified) it was 66.2% (inactive); in that of `Brc1ccccc1Nc1ccc2nnc(-c3ccncc3)n2n1`, 105% (inactive).
On to `Brc1ccc(SCN(CSc2ccc(Br)cc2)Cc2ccccc2)cc1`, for which the growth was 75.8% (inactive).

The test system of a further assay is SW-620 colon. Described as above. As to conditions: 10 µM unless noted.
Regarding `COc1ccccc1CNCCCCCCCCCCCCN1C(=O)c2ccc3c4c(ccc(c24)C1=O)C(=O)N(CCCCCCCCCCCCNCc1ccccc1OC)C3=O`, the growth was 74.1% (inactive).
The same measure, in the same setting: in the case of `Cc1nn(CC(=O)O)c2c1C(=O)CC(C)(C)C2` it was 117% (inactive); in that of `CCCCCCCCCCCCCCn1c2ccccc2c2c3c(c4c5cc(OC)ccc5oc4c21)C(=O)NC3=O`, 104% (inactive); in that of `COc1cccc(C2C3=C(COC3=O)N(CCO)c3cc4c(cc32)OCO4)c1` (stereo unspecified), 22.4% (inactive).
In the case of `CCCCCCCCCCCCCCNc1nc(CO)ncc1-c1ccc(C(F)(F)F)cc1`, the growth is 103% (inactive).
Still for that read-out and setting: in the case of `CN1CCc2cccc3c2C1Cc1ccc(O)c(O)c1-3` (stereo unspecified) it was 34.8% (inactive); in that of `O=C1NC(=S)S/C1=C\c1cccc([N+](=O)[O-])c1`, 115% (inactive).
With `CN(C)C(=S)SCN1C(=O)c2ccc([N+](=O)[O-])cc2S1(=O)=O`, the growth is 90.1% (inactive).
Still for that read-out and setting: the value for `O=C(Nc1ccc(Cl)c(Cl)c1)OCn1ncc2ccc([N+](=O)[O-])cc21` was 106% (inactive).
Turning to `CC(C)(C)[Si](C)(C)OC1[C@@H](CNC(=O)NC(=O)CCl)O[C@@H](n2cnc3c(N)ncnc32)[C@H]1O[Si](C)(C)C(C)(C)C` (stereo partly specified), the growth was -82% (active).
Regarding `COC(=O)c1c2c(c(C)[n+]([O-])c1C)C(=O)C=C(NCc1ccc(F)cc1)C2=O`, the growth was -9.71% (active).
For `CCCN(CCC)c1ccc(/C=C/c2ccc3cc(OCC)ccc3n2)cc1`, the growth was 89.6% (inactive).
On to `CCOC(=O)c1c(Cl)c2c(n1Cc1cc(OC)cc(OC)c1)-c1oncc1CCC2`, for which the growth is 16.8% (inactive).
Turning to `O=c1[nH]c(=S)[nH]c(=O)n1Cc1cccc2ccccc12`, the growth was 103% (inactive).
For the compound `CC1=CN2C(=NC3=C(CCCC/C3=C\c3ccccc3)C2c2ccccc2)S1` (stereo unspecified), the growth was 103% (inactive).
For `COc1cc(CNCCN2C(=O)c3ccc4c5c(ccc(c35)C2=O)C(=O)N(CCNCc2cc(OC)c(OC)c(OC)c2)C4=O)cc(OC)c1OC`, the growth was -87.3% (active).
For `COc1ccc(-c2nc3sc(C)nn3c2-c2nc3cc(C)c(C)cc3[nH]2)cc1`, the growth was 98.5% (inactive).
Regarding `Cc1nc2cc(Nc3nc(NCCN)nc(Nc4ccc(F)cc4)n3)ccc2n1Cc1ccccc1`, the growth is 73.9% (inactive).
`Cc1ccc2c(N/N=C\c3ccco3)cc(C)nc2n1`: the growth was 39.5% (inactive).
The same measure, in the same setting: in the case of `CCCC1=NNC(=O)C1` it was 99.8% (inactive); in that of `O=C(NCc1ccc(F)cc1)C1CN(c2ccc(Cl)cc2)N(c2ccc(Cl)cc2)C1=O` (stereo unspecified), 36.7% (inactive); in that of `CC1SC(c2ccc(Cl)cc2)N(CCc2cccs2)C1=O` (stereo unspecified), 12.4% (inactive).
As to `COc1cccc2c(=O)c3c(sc12)c(NCCN(C)C)nc1ccccc13`, the growth was -69.5% (active).
For the compound `NC(=O)c1cccc(-n2ccc3cc(NC(=O)Nc4ccc(Cl)c(Cl)c4)ccc32)n1`, the growth was 94.2% (inactive).
Take `Cc1ccc(S(=O)(=O)N2C/C(=C\c3cc(F)cc(F)c3)C(=O)/C(=C/c3cc(F)cc(F)c3)C2)cc1`: the growth is -47% (active).
Still for that read-out and setting: in the case of `Cn1c(=O)c(S(=O)(=O)c2ccccc2)cc2ccc3c(cnn3-c3ccc(Cl)cc3)c21` it was 90.5% (inactive); in that of `CSc1ccc(OC(C)=O)cc1C`, 105% (inactive).
Take `O=c1onc(-c2ccccc2)c2ccccc12`: the growth is 103% (inactive).
The same measure, in the same setting: the value for `Nc1cc(Br)c(-c2nnc(CCC(=O)c3nc4ccccc4[nH]3)o2)c(Br)c1` was 72.1% (inactive).
In the case of `O=C1CC2c3cc(-c4cc5ccccc5o4)ccc3CCN2C(=O)N1c1ccccc1` (stereo unspecified), the growth is 111% (inactive).
On to `COc1cccc(-c2ccc3c(c2)C2CCN(Cc4ccccc4)C3C2)c1` (stereo unspecified), for which the growth was 53.6% (inactive).
The same measure, in the same setting: in the case of `CCCCCCCCCCCCSC1=CC(=O)C=CC1=O` it was 109% (inactive); in that of `COc1cc(/C=C/C(=O)C2=C(/C=C/c3ccc(O)c(OC)c3)NC(=O)NC2c2ccc(O)c(OC)c2)ccc1O` (stereo unspecified), 94.2% (inactive).
Take `CCOC(=O)c1c(Cl)c2c(n1Cc1ccc(OC)cc1)-c1oncc1CCC2`: the growth is 71.1% (inactive).
As to `Cc1nc2cc(Nc3nc(N4CCCCC4)nc(N4CCOCC4)n3)ccc2n1Cc1ccccc1`, the growth was 44.1% (inactive).
The same measure, in the same setting: the value for `COc1ccc(C2CC(c3cc(OC)c(OC)c(OC)c3)=NN2c2ccc(S(N)(=O)=O)cc2)cc1` (stereo unspecified) was 67.9% (inactive); that for `Brc1ccccc1Nc1ccc2nnc(-c3ccncc3)n2n1` was 102% (inactive).
The same measure, in the same setting: in the case of `Brc1ccc(SCN(CSc2ccc(Br)cc2)Cc2ccccc2)cc1` it was 102% (inactive).
